Bioassay records: PubChem, National Center for Advancing Translational Sciences (NCATS)
In the library only some 15% were active in any assay of this set; here they are far more common.
TDP1 cell CPT: qHTS for Inhibitors of human tyrosyl-DNA phosphodiesterase 1 (TDP1): qHTS in cells in presence of CPT; chicken DT40 Tdp1-/-;hTDP1 cells + 20 nM CPT, ATP luminescence, 48 h; Potency, µM (doses to about 46.2 µM), inactives show at the top dose activity change, negative = growth inhibition, actives largely listed as inhibitors; 420,000 compounds, 12% hits; AID 686979, 2013; also: nearly all actives have a fitted effect of over 55% in size
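Cell growth measured by CellTiter-Glo luminescence after a minimum 48 h, 37 C compound exposure with 20 nM CPT in Tdp1-knockout DT40 cells stably expressing hTDP1, seeded 400/well; qHTS titration format.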
ALOX12 inh: Primary qHTS assay for inhibitors of human arachidonate 12S-lipoxygenase (ALOX12): Round 2 | purified 12hLO, xylenol orange hydroperoxide absorbance | Potency, µM (titrated, usually from 108 µM), without a hit: top-dose activity change, negative = inhibition, most hits filed as inhibitors | 580,000 compounds, 1.1% hits | AID 1671190, 2021
Target sequence (P18054 whole entry, looked up): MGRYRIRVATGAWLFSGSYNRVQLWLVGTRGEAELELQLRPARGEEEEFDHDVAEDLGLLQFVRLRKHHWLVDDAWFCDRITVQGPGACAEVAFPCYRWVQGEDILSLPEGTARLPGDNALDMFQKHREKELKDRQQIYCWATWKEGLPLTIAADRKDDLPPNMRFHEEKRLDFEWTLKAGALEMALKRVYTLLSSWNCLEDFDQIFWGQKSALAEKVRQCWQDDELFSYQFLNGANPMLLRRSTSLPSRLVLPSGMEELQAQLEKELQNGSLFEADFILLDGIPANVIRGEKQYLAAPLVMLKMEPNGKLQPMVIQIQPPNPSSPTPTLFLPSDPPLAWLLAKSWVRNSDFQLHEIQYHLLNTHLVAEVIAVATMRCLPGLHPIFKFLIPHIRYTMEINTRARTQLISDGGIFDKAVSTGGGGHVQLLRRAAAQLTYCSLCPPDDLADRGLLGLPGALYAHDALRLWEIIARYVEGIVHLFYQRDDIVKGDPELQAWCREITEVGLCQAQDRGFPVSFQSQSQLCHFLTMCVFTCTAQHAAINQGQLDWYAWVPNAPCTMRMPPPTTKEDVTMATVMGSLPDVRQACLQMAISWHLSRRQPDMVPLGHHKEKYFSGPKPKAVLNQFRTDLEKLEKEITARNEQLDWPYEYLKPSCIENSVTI
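Purified human 12hLO (150 nM final) in 25 mM Hepes, 0.01% Triton X-100, pH 7.0 was preincubated 15 min at room temperature with compound. Then 40 uM arachidonic acid was added, 30 min. Hydroperoxide was read by Fe-XO absorbance ratio 573/405 nm.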
DT40 TDP1 no CPT: qHTS for Inhibitors of human tyrosyl-DNA phosphodiesterase 1 (TDP1): qHTS in cells in absence of CPT | 420,000 compounds, 15% hits | DT40 Tdp1-/- hTDP1 cells, no CPT, ATP luminescence, 48 h | Potency, µM (top dose mostly 46.2 µM), for the others: top-dose activity change, negative = growth inhibition, most hits filed as inhibitors; also: nearly all actives have a fitted effect of over 55% in size
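Chicken DT40 Tdp1-/- cells complemented with human TDP1, screened without camptothecin (DMSO vehicle only), 400 cells/well. Compounds pin-transferred, cells incubated at 37 °C for at least 48 hr. Growth read as ATP-dependent luminescence (CellTiter-Glo, 30 min at RT).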
VP16 counter: VP16 counterscreen qHTS for inhibitors of ROR gamma transcriptional activity; Drosophila S2 Gal4-VP16 UAS-luciferase, luminescence, 20 h; Potency, µM (top dose mostly 53.6 µM), without a hit: top-dose activity, negative = inhibition, most hits filed as inhibitors; 310,000 compounds, 3.5% hits; AID 2546, 2010;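 also: Gal4-VP16 expression switched on by copper sulfate through the metallothionein promoter; nearly all actives have a fitted effect of over 50% in size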
ELG1 DNA repair: qHTS screen for small molecules that inhibit ELG1-dependent DNA repair in human embryonic kidney (HEK293T) cells expressing luciferase-tagged ELG1; HEK293T ELG1-luciferase reporter, luminescence, 16 h; DNA damage induced by 5-fluorouridine; Potency, µM (doses to about 46.1 µM), for inactives: at the highest dose activity change, negative = inhibition, usual class: inhibitors; 330,000 compounds, 2.3% hits; AID 504467, 2011; also: nearly all actives have a fitted effect of over 55% in size
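In this reporter screen, reduction of luminescence relative to DMSO vehicle indicated activity. Compounds and 5-fluorouridine were added together to 2,000 cells per well, incubated for 16 hr at 37 °C, then developed with ONE-Glo.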
RORg inh: qHTS for inhibitors of ROR gamma transcriptional activity | AID 2551, 2010 | Drosophila S2 Gal4-RORgamma UAS-luciferase reporter, 20 h | Potency, µM (titrated, usually from 53.6 µM), for inactives: top-dose activity change, negative = inhibition, most hits filed as inhibitors | 310,000 compounds, 5.4% hits; also: nearly all actives have a fitted effect of over 60% in size
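Schneider cells (Drosophila), stable Gal4 DBD–ROR gamma + UAS-luc; 1 hr cmpd preincubation; Cu2+ induction 700 uM final; 20 hr ambient; luminescence.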
The depositor's hits bear a star; ? = inconclusive; / = no result shown; [ ] = remark or other dose. Calls follow the shape of the dose curve; as a rule, active = well fitted curve in the direction sought with a large enough effect; inconclusive = small, poorly fitted or top-dose-only effect, or another doubt; inactive = no such curve, though single readings can be large; an effect the other way counts as inactive or inconclusive. % is scaled to controls: 0 for no effect and ±100 for the full control effect; potency is read from the fitted curve at half-maximal effect.

SMILES | TDP1 cell CPT | ALOX12 inh | DT40 TDP1 no CPT | VP16 counter | ELG1 DNA repair | RORg inh
COc1cc(OC)nc(Oc2ccccc2C(=O)Oc2ccccc2Cl)n1 | -14.5% | 0.3%[57.4 µM] | -17.3% | -0.6% | 1.0% | -14.8%
CCOC(=O)N1CCN(CC(O)COc2ccccc2C(C)C)CC1 (stereo not drawn) | ? | ? | ? | -3.4% | 6.6% | 2.1%
Clc1ccc(SCCCCN2CCOCC2)cc1 | -27.8% | ? | -29.4% | -12.6% | 4.2% | 2.1%
Cc1cccc(C(=O)Nc2cccc(NC(=O)c3ccccc3)c2)c1 | -5.7% | 4.8% | ? | 15.0% | -29.9% | 18.2%
CC1(c2ccccc2)N(Cc2cccnc2)C(=O)OC12CCN(C(=O)Cc1ccc3c(c1)OCO3)CC2 (stereo not drawn) | / | 22.6% | / | / | / | /
O=S(=O)(Nc1ccc(C(O)(C(F)(F)F)C(F)(F)F)cc1)c1cccc2cccnc12 | 16.4µM* | ? | 23.1µM* | / | / | /
O=C(NCCNC(=O)Nc1ccc(Cl)cc1)Nc1ccc(Cl)cc1 | 3.7% | 12.6µM* | -8.9% | / | / | /
c1csc(C2CCCN2c2nc3nonc3nc2NC2CC2)n1 (stereo not drawn) | 5.1% | -3.4% | 3.9% | 10µM* | 5.8% | 5.01µM*
O=C(COC(=O)c1ccc(Cl)s1)c1cc2ccccc2o1 | -18.4% | -29.6% | -17.3% | 1.0% | 1.2% | 14.9%
O=c1c2ccccc2[nH]c2ccc(F)cc12 | 20.6µM* | -7.4% | 9.2µM* | ? | ? | 10.1%
CCN(CC)C(=O)Cn1ccn2nc(-c3ccccc3)c(CO)c2c1=O | / | 19.9% | / | / | / | /
CCC1CCCCN1C(=S)NC(=O)c1cccc([N+](=O)[O-])c1 (stereo not drawn) | ? | 0.0% | ? | -89.0% | -15.3% | 0.282µM*
C=CCNc1nc(C(=O)OCC(=O)NCC(=O)Nc2ccccc2Br)cs1 | / | 4.9% | / | / | / | /
COC(=O)C(=Nc1ccccc1)/C(C(=O)C(=O)N(C)c1ccccc1)=C(\O)c1ccccc1 | 24.5% | 12.6µM* | 6.6% | -2.9% | ? | -1.5%
CCCc1cc(=O)[nH]c(SC/C=C/c2ccccc2)n1 | -28.8% | 0.0% | -19.9% | / | / | /
Cc1[nH]nc(C(F)(F)F)c1N=NN1CCOCC1 | 2.59µM* | -23.2% | 3.26µM* | / | / | /
Cc1ccc(Cc2nc3ccccc3n2C(CCc2ccccc2)c2nc3ccccc3[nH]2)cc1 (stereo not drawn) | ? | -26.9% | 18.4µM* | / | / | /
CCCC(C)C(=O)Nc1nc(C)c(-c2csc(Nc3ccc(Cl)cc3)n2)s1 (stereo not drawn) | ? | ? | 25.9µM* | 11.2µM* | ? | ?
CCOc1cc(C(=O)Nc2ccccc2O)ccc1OC(F)F | / | -10.8% | / | / | / | /
O=C1C2CC=CCC2C(=O)N1c1ccc(N2CCN(c3ccccn3)CC2)c([N+](=O)[O-])c1 (stereo not drawn) | ? | -13.4% | 16.4µM* | 4.47µM* | ? | -80.7%
CCOC(=O)c1ccc(NC(=O)c2cnn(-c3ccc(C)cc3C)c2C2CCN(C(=O)OC(C)(C)C)CC2)cc1 | ? | -16.8% | 16.4µM* | / | / | /
Cc1onc(-c2ccccc2Cl)c1C(=O)Nc1ccc(OCC(=O)N2CCOCC2)cc1 | -14.0% | 2.4% | -4.0% | -7.5% | 9.2µM* | -9.0%
